A short description of assay [1]: qHTS assay to identify small molecule agonists of the peroxisome proliferator-activated receptor delta (PPARd) signaling pathway - cell viability counter screen (AID 743211). Further: nearly all actives have a fitted effect of over 55% in size. In outline:
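In the same wells used for beta-lactamase reporter measurement, cytotoxicity is scored by CellTiter-Glo. HEK293H PPARd-bla cells receive compound for 17 h at 37C following a 5 h settling period.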

In assay [2] the target is Peroxisome proliferator-activated receptor delta (Homo sapiens) (UniProt Q03181). The assay can be described thus: qHTS assay to identify small molecule agonists of the peroxisome proliferator-activated receptor delta (PPARd) signaling pathway (AID 743212; calls by dose curve;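 further: HEK293H cells with PPARd UAS beta-lactamase reporter GeneBLAzer system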). A digest of the protocol: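 Steps: seed PPARd-bla HEK293H cells; incubate 5 h, 37 C, 5% CO2; add compounds in DMSO; incubate, 37 C; add LiveBLAzer B/G FRET substrate; hold 2 h at room temperature; measure fluorescence.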

In assay [3] the target is Bile acid receptor (Homo sapiens) (UniProt Q96RI1). The assay can be described thus: qHTS assay to identify small molecule antagonists of the farnesoid-X-receptor (FXR) signaling pathway (AID 743217; active means well fitted inhibition curve with a large enough effect in the signal ratio in the repeat runs, not every such curve was filed as active; the % refers to the signal ratio; further: potency means the concentration at half of the fitted maximal effect). In outline:
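Antagonist mode: chenodeoxycholic acid at 50 uM final stimulates a UAS-driven beta-lactamase reporter in HEK 293T FXR-bla cells during 16 h, 37C compound exposure. Read-out is FRET substrate fluorescence after 2 h at room temperature.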

The nature of assay [4]: qHTS assay to identify small molecule agonists of the farnesoid-X-receptor (FXR) signaling pathway - cell viability counter screen (AID 743218). Further: nearly all actives have a fitted effect of over 45% in size. In outline:
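Viability counter screen in the same wells: CellTiter-Glo luminescence, 30 min room-temperature incubation, measured after the beta-lactamase read. Cells were GeneBLAzer FXR-UAS-bla HEK 293T, compound-treated 16 h at 37C.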

Assay [5] concerns the target Vitamin D3 receptor (Homo sapiens) (UniProt P11473). The assay can be described thus: qHTS assay to identify small molecule agonists of the vitamin D receptor (VDR) signaling pathway (AID 743222; calls by dose curve). A digest of the protocol:
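Agonist mode, beta-lactamase reporter: fluorescence from LiveBLAzer B/G FRET substrate (2 h, room temperature) read after 16 h compound treatment at 37 C of VDR-bla cells, which were pre-incubated 4 h after seeding.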

In assay [6] the target is Peroxisome proliferator-activated receptor delta (Homo sapiens) (UniProt Q03181). The assay can be described thus: qHTS assay to identify small molecule antagonists of the peroxisome proliferator-activated receptor delta (PPARd) signaling pathway (AID 743215; active means well fitted inhibition curve with a large enough effect in the signal ratio in the repeat runs, not every such curve was filed as active; the % refers to the signal ratio;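 further: cells stimulated with agonist L165041 at 300 nM final during compound exposure; series mostly up to about 62 µM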). In outline:
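Agonist L165041 (300 nM final) added with compound to PPARd-bla HEK293H UAS-bla reporter cells; 17 h incubation at 37 C. Read-out: LiveBLAzer FRET substrate, 2 h at room temperature, fluorescence intensity.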

Assay [7] is described as follows: qHTS assay to identify small molecule antagonists of the farnesoid-X-receptor (FXR) signaling pathway - cell viability counter screen (AID 743221; active means well fitted cell-killing curve with a large enough effect in the repeat runs, not every such curve was filed as active; further: nearly all actives have a fitted effect of over 50% in size). In outline: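 Here viability was scored by luminescence after CellTiter-Glo addition to wells already read for beta-lactamase. Prior treatment: compound plus CDCA (50 uM final), 16 h, 37 C, HEK 293T FXR-bla cells.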

In assay [8] the target is Vitamin D3 receptor (Homo sapiens) (UniProt P11473). The assay can be described thus: qHTS assay to identify small molecule antagonists of the vitamin D receptor (VDR) signaling pathway (AID 743223; active means well fitted inhibition curve with a large enough effect in the signal ratio in the repeat runs, not every such curve was filed as active; the % refers to the signal ratio). In outline: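 Inhibition of agonist-driven VDR signalling is scored in VDR-bla cells: 3 nM final 1alpha,25-dihydroxyvitamin D3 plus compound, 16 h at 37C, then beta-lactamase detection by FRET substrate fluorescence after 2 h.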

Assay [9] is described as follows: qHTS assay to identify small molecule antagonists of the peroxisome proliferator-activated receptor delta (PPARd) signaling pathway - cell viability counter screen (AID 743213). Further: nearly all actives have a fitted effect of over 50% in size. A digest of the protocol: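 Viability counter-screen, qHTS format: PPARd-bla HEK293H, L165041 300 nM final, 17 h compound exposure at 37 C, CellTiter-Glo luminescence after 30 min RT.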

The target in assay [10] is Bile acid receptor (Homo sapiens) (UniProt Q96RI1). The assay can be described thus: qHTS assay to identify small molecule agonists of the farnesoid-X-receptor (FXR) signaling pathway (AID 743220; active means well fitted activation curve with a large enough effect in the signal ratio in the repeat runs, not every such curve was filed as active; the % refers to the signal ratio). A digest of the protocol:
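FXR-UAS-bla HEK 293T cells carrying a UAS-driven beta-lactamase reporter were plated for 5 h at 37C/5% CO2, then exposed to DMSO-dissolved Tox21 10K compounds for 16 h at 37C. A LiveBLAzer B/G FRET substrate was loaded for 2 h at room temperature before fluorescence reading.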

Molecules are shown by their SMILES. Results filed as inconclusive are left out. Activity calls are given as the source filed them. Unless noted, the call rests on the fitted dose curve; in most records, active means well fitted curve in the direction sought with a large enough effect in the repeat runs; inconclusive means weak or mixed curves; inactive means no such curve, though single readings can be large; an effect the other way counts as inactive or inconclusive.

The source of these data is PubChem BioAssay (Tox21).

Bile acid receptor (Homo sapiens), sequence (Q96RI1 whole entry, looked up): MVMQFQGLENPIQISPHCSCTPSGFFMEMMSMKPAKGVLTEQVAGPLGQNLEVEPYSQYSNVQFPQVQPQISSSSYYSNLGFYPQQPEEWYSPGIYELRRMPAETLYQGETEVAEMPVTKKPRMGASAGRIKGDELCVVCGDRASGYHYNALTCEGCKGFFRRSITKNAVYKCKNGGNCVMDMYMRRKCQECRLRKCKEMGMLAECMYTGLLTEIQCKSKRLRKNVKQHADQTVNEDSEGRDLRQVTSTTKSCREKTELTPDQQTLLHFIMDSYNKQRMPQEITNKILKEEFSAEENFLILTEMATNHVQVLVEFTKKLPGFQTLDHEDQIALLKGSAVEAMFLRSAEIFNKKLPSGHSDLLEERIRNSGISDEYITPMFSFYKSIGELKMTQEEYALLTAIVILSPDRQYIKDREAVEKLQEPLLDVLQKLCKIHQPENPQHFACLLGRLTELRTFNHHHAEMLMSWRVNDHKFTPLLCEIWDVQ
Vitamin D3 receptor (Homo sapiens), sequence (P11473 whole entry, looked up): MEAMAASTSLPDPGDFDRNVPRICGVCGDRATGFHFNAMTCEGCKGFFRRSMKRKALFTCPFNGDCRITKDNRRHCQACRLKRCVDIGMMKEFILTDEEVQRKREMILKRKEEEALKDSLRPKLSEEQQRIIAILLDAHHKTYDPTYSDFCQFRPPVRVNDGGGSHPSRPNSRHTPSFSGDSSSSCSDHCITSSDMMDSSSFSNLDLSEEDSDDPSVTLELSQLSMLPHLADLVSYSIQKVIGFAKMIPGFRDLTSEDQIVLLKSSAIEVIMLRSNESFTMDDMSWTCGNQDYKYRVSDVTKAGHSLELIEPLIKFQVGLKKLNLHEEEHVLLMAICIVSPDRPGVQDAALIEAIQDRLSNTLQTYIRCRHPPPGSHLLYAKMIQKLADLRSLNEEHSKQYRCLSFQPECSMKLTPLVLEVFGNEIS
Peroxisome proliferator-activated receptor delta (Homo sapiens), sequence (Q03181 whole entry, looked up): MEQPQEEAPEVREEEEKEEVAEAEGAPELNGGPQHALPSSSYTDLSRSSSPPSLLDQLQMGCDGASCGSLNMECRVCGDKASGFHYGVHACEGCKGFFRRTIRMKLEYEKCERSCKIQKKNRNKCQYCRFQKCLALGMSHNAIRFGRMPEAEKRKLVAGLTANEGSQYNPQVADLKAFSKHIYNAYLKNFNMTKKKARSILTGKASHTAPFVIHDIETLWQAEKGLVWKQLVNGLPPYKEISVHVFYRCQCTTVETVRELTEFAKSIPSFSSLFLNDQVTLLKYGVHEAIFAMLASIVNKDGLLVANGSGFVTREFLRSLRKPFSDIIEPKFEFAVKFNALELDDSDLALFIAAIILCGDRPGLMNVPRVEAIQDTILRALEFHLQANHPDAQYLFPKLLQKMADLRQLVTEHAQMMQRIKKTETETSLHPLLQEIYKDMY

Regarding `C1CCCNCCC1`, the Potency entry in assay [1], in assay [2], in [3], in assay [4] and in assay [5] was “inactive” throughout.

Consider `O=C(NCC1CN(c2ccc(N3CCOCC3=O)cc2)C(=O)O1)c1ccc(Cl)s1` (stereo not given), for which the Potency result in assay [1], in assay [2], in assay [6], in assay [4], in assay [7] and in assay [5] was “inactive” each time. Moreover, the result in assay [8] was inactive.

As to `OC(CN1CCC(Cc2ccc(F)cc2)CC1)c1ccc(Cl)cc1` (stereo not given), the Potency result in [1], in assay [9], in [3], in assay [4], in assay [10] and in assay [7] was “inactive” throughout.

As for `Nc1ccccc1S(=O)(=O)c1ccccc1`, the Potency result in assay [1], in assay [9], in assay [3], in assay [4], in assay [10] and in assay [7] was “inactive” throughout. In assay [5], the Potency entry is “inactive”.

In the case of `Nc1ncn([C@H]2C[C@H](O)[C@@H](CO)O2)c(=O)n1`, the Potency result in [1], in [9], in [4], in [10], in assay [7] and in assay [5] was “inactive” throughout. In assay [3], the Potency was 10.6 µM (active). The call in assay [8] was inactive.

Consider `C=CC1CC2C=CC1C2` (stereo not given), for which the Potency result in assay [1], in assay [2], in assay [7] and in assay [5] was “inactive” in each case. Moreover, the result in [8] was inactive.

Regarding `CCCCCCCC#N`, the Potency entry in assay [1], in assay [2], in [4] and in [7] was “inactive” in each case. Also, the compound was called inactive in assay [8].

With `C[C@@H]1C[C@H]2[C@@H]3CCC4=CC(=O)C=C[C@]4(C)[C@@]3(F)[C@@H](O)C[C@]2(C)[C@@]1(O)C(=O)COC(=O)c1ccncc1`, the Potency entry in assay [1], in assay [2], in assay [7] and in assay [5] was “inactive” throughout. In addition, in [8], the result was inactive.

With `COc1ccc(C)cc1[N+](=O)[O-]`, the Potency entry in [1], in assay [9], in assay [3], in assay [4], in [10] and in [7] was “inactive” each time. Moreover, in assay [5], the Potency entry is “inactive”.
